The list is not random: actives were taken first. Their share in the collection is about 9%.
HPGD block: HPGD (human) dehydrogenase inhibition. purified HPGD, NADH fluorescence kinetic, PGE2 substrate. Potency, µM, inactives show at the highest dose activity change, negative = inhibition, most hits filed as inhibitors. actives 4.3% (n = 150,000); further: potency means the concentration at half of the fitted maximal effect
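20 nM HPGD preincubated 15 min at room temperature with compound in 50 mM Tris-HCl pH 8, 0.01% Tween 20. Started with 1 mM NAD+ and 30 uM prostaglandin E2; NADH fluorescence (360/450 nm) read 5 times over 30-s intervals, last minus first.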
ALDH1A1 block: inhibitors of human aldehyde dehydrogenase 1A1; Purified ALDH1A1, NADH fluorescence, propionaldehyde substrate; Potency, µM (series often up to 75.3 µM), inactives show at the top dose activity, negative = inhibition, usual class: inhibitors; actives 7.3% (n = 220,000);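 further: potency means the concentration at half of the fitted maximal effect; plate controls were no enzyme wells and a reference inhibitor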
Target sequence (P00352 whole entry, looked up): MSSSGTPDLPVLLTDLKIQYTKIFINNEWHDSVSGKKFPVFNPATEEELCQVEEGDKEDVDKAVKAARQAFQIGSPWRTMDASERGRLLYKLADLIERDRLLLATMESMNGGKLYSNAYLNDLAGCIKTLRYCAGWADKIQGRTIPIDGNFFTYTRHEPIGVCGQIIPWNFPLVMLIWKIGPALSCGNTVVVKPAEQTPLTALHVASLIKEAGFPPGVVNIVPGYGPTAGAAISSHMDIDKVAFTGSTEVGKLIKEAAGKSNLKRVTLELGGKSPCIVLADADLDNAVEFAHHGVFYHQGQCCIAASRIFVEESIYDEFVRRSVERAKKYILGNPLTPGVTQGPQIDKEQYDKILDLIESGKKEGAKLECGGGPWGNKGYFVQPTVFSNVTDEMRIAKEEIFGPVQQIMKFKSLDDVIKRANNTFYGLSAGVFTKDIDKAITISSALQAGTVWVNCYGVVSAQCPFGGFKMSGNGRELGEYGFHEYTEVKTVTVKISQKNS
IMPase cell inh: membrane-permeable compound that blocks inositol monophosphatase; inhibition (IP1 accumulation), % at 46.1 µM; 120,000 tested, under 10 active; AID 901; CHO-M1 cells, IP1 accumulation, HTRF TR-FRET ratio; active means well fitted curve in the direction sought with a large enough effect in the signal ratio, not every such curve was filed as active; inconclusive means small, poorly fitted or top-dose-only effect, or a change in a side signal; inactive means no such curve, though single readings can be large or run the other way; the % refers to the signal ratio;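 further: cells stimulated with carbachol in lithium chloride buffer; plate controls were DMSO basal wells for no effect and reference inhibitor wells for full effect; higher means more IMPase inhibition seen as more IP1 and lower FRET ratio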
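In this qHTS, compounds (final up to 46 uM) act on CHO-M1 cells that are then activated through the M1 receptor with carbachol, in pH 7.4 buffer containing 50 mM LiCl, for 30 min. IP1 accumulation is quantified by the IP-One immunoassay.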
An asterisk follows results filed as active; ? = inconclusive; nt = no result shown; [ ] = another dose, or the depositor's remark. Unless noted, the call rests on the fitted dose curve; in most records, active means well fitted inhibition curve with a large enough effect (not every such curve was filed as active); inconclusive means small, poorly fitted or top-dose-only effect, or another doubt; inactive means no such curve, though single readings can be large or run the other way. Unless noted, on the % scale 0 is the no-effect control and ±100 the full control effect.

SMILES	HPGD block	ALDH1A1 block	IMPase cell inh
CCOC(=O)CC(=O)CSc1nc2nc(C)cc(C)n2n1	15.8µM*	12.6µM*	6.7
Cc1ccccc1-c1cc2nc(-c3ccc([N+](=O)[O-])cc3)cc(=O)n2[nH]1	nt	-5.8%	nt
O=c1c(-c2ccc3c(c2)OCCO3)coc2cc(O)cc(O)c12	28.2µM*	15.8µM*	-3.7
O=C(CNCc1ccco1)Nc1ccc(N2CCCCCC2)cc1	nt	35.5µM*	nt
Oc1csc(Cc2nc(-c3ccc(Br)cc3)cs2)n1	nt	28.2µM*	nt
CCn1c(N2CCN(CC(=O)c3c[nH]c4ccccc34)CC2)nc2c1c(=O)[nH]c(=O)n2C	-12.0%	22.4µM*	-3.7
N#Cc1c(-c2ccccc2)nc(-c2ccncc2)[nH]c1=O	nt	-4.8%	nt
COc1cccc(N2C(=O)CC(N3CCC(c4nc5ccccc5[nH]4)CC3)C2=O)c1 (centres undefined)	-13.6%	31.6µM*	8.5
CCC(=O)Nc1ccc(Cl)c(NC(=O)c2cccc(OC)c2)c1	nt	-9.6%	nt
CCOc1cc(/C=C(\C#N)C(=O)NCC2CCCO2)ccc1O (centres undefined)	?	28.2µM*	4.1
O=C(c1ccc(S(=O)(=O)N2CCCCC2)cc1)N1CCCc2ccccc21	-2.2%	?	-6.1
COc1ccc(NCc2ccc([N+](=O)[O-])s2)c(OC)c1	-14.2%	25.1µM*	nt
Cc1ccc(CNC(=O)CN(C)S(=O)(=O)c2cccc3cccnc23)cc1	-4.9%	?	-0.5
Cc1nc2c(Br)c(C)nn2c2c1CCC2	nt	0.7%	nt
COc1ccccc1C1Nc2cccc3cccc(c23)N1	?	?	3.3
Cc1ccc(C(=O)c2oc3ccccc3c2NC(=O)COc2ccc(Cl)c(C)c2)cc1	nt	nt	0.3
Cc1cccc2c1c1ccc3c(c1n2C)C(=O)C=CC3=O	nt	0.316µM*	nt
O=C(O)CNC(=S)N(Cc1ccccc1Cl)C1CCCC1	nt	4.9%	nt
Cc1cccc(NC(=O)C2CCCN2C(=O)NC2CCCCC2)c1 (centres undefined)	nt	-7.6%	nt
O=C(Nc1ccc(Oc2ccc(C(F)(F)F)cn2)c(Cl)c1)C1CC1	nt	-8.1%	nt
CCOc1cccc(SCc2noc(C(=O)NCC3CCCO3)c2C(=O)O)c1 (centres undefined)	-25.9%	-5.9%	7.4
COC(=O)[C@@H](NC(=O)NCc1ccco1)C(C)C	-9.3%	10µM*	-0.1
O=C1CSC(c2ccncc2)N1Cc1ccccc1 (centres undefined)	nt	-3.3%	nt
C=CCn1c(N)c(C(=O)NCc2cccnc2)sc1=S	-9.6%	?	-10.4
CCCSC1=N/C(=C\c2ccsc2)C(=O)S1	-5.0%	-0.3%	6.3
SMILES	HPGD block	ALDH1A1 block	IMPase cell inh
CCOC(=O)c1[nH]nc(N)c1NC(=O)c1ccc(Cl)cc1Cl	?	-0.8%	7.6
Fc1ccccc1N1CCN(C(c2ccncc2)c2nnnn2C2CCCC2)CC1 (centres undefined)	-0.3%	25.1µM*	8.6
COc1ccc(CCSc2nnc(C3CCCCC3)n2N)cc1	20µM*	-8.4%	7.4
CCOc1cccc(C(=O)Nc2cc(-c3nn4c(C)nnc4s3)ccc2C)c1	-9.0%	14.1%	9.2
CC(C)NC(=O)Cn1nnc(-c2ccc(Cl)cc2)n1	nt	10µM*	-0.4
CCOC(=O)C1C(c2cc(OC)c(O)c(OC)c2)NC(=S)NC1(O)C(F)(F)F (centres undefined)	-3.9%	9.6%	nt
CCOC(=O)C1=C(C)N(CC(C)C)C(=O)/C1=C\c1ccc(OCC(=O)Nc2ccccc2)cc1	-25.4%	?	17.0
Cc1onc(-c2c(F)cccc2Cl)c1C(=O)N1CCN(S(C)(=O)=O)CC1	-8.7%	-6.7%	-3.2
O=C(CN1CCN(Cc2ccccc2)CC1)Nc1ccccc1-c1ccccc1	nt	11.2µM*	nt
COCCCNC(=O)CN(c1cccc(Cl)c1C)S(C)(=O)=O	-17.1%	-4.9%	-4.4
CCn1c(-c2csc(C(C)C)c2)n[nH]c1=S	?	15.8µM*	nt
COCc1cnc(C)nc1N	nt	1.4%	nt
Cc1cc(NC(=O)CSc2nnc(-c3cccnc3)n2Cc2ccccc2)no1	nt	6.9%	nt
CN1CCC(N(C)C(=S)NCCc2ccccc2)CC1	nt	6.4%	nt
COc1ccc(NC(=O)C(Cc2c[nH]c3ccccc23)NC(=O)OC(C)(C)C)cc1 (centres undefined)	nt	nt	-8.1
CCCCCCCCCCCC(CC1OC(=O)C1CCCCCC)OC(=O)C(CC(C)C)NC=O (centres undefined)	-11.7%	-1.6%	nt
Cc1nc(N2CCN(Cc3ccc4c(c3)OCO4)CC2)nc2c1C(=O)CC(c1ccco1)C2 (centres undefined)	-15.9%	?	3.7
COC(=O)c1nnn(CC(=O)NC(=O)Nc2cccc(Cl)c2C)c1C(=O)OC	nt	8.9%	nt
CN(C)c1ccc(C(CNS(=O)(=O)c2ccc3ccccc3c2)c2c[nH]c3ccccc23)cc1 (centres undefined)	-3.7%	-8.8%	nt

Source: PubChem BioAssay (National Center for Advancing Translational Sciences (NCATS))
